Results taken from PubChem BioAssay (NCI).
The panel holds about 83,000 compounds, 20% with a hit somewhere; the sample as a whole holds those more often.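 How to read the values: 0–100, growth inhibition (40 = 60% inhibited); 0, no net growth; -100 to 0, cell death (-40 = 40% of starting cells died; -100 = all dead).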 Calls of active or inactive are those of the source. How the source made its calls: active means growth percent below 10; inactive means the rest.

Each molecule was assayed on HOP-62 NSCLC (assay: NCI-60 one-dose screen, 48 h (100 = growth as untreated, 0 = no growth, -100 = all killed)). Details: 10 µM unless noted.

Row | Compound | growth
1 | C=C1C(=O)O[C@H]2[C@H]1CC/C(COC(=O)NCCc1c[nH]c3ccccc13)=C\CC[C@@]1(C)O[C@@H]21 | 57.7% (inactive)
2 | C/C(=N\Nc1cc(C)c2ccccc2n1)c1ccccn1 | 15.1% (inactive)
3 | COC(=O)CNc1nc(N(C)O)nc(N(C)O)n1 | 34.2% (inactive)
4 | Cc1ccc(-c2nc([P+](c3ccccc3)(c3ccccc3)c3ccccc3)c(N3C[C@H]4C[C@H](C3)c3cccc(=O)n3C4)o2)cc1 | 90.4% (inactive)
5 | COC(=O)[C@]12CC[C@@H](C)[C@H](C)[C@@H]1C1=CC[C@@H]3[C@@]4(C)CC(=O)[C@H](OC(=O)c5ccco5)[C@@]5(C)COC(=C45)C[C@@]3(C)[C@]1(C)CC2 | 34.4% (inactive)
6 | COc1ccc(/C=C/C(=O)NCC(C)O)cc1 (stereo not drawn) | 89.1% (inactive)
7 | Cc1nn(-c2ccc(Cl)cc2)c(=O)n1CCn1cnc2ccccc21 | 101% (inactive)
8 | CN1CCN(CCOc2ccc(-c3cnc4c(-c5ccccc5F)cnn4c3)cc2)CC1 | 64.7% (inactive)
9 | O=C(NO)c1ccc(Cn2c(=O)n(-c3ccccc3)c(=O)c3ccccc32)cc1 | 29.3% (inactive)
10 | COc1cccc2c1C(=O)c1c(O)c3c(c(O)c1C2=O)C[C@@](O)(C(=O)CO)C[C@@H]3OC1C[C@H](N)[C@H](O)[C@H](C)O1 (stereo partly drawn) | -29.2% (active)
11 | CCC(CC)C(=O)OC(C)COc1ccc(C(C)(C)C)cc1 (stereo not drawn) | 103% (inactive)
12 | CN1CCN(CCOc2ccc(-c3cnc4c(-c5cccc(F)c5)cnn4c3)cc2)CC1 | 90% (inactive)
13 | O=S(=O)(NCCNc1cc(-c2cn(-c3ccccc3)nc2-c2cccc(O)c2)ccn1)c1cccc(F)c1 | 56.7% (inactive)
